Measured values taken from PubChem BioAssay (Tox21).
Where “and” joins values, the source holds several entries; their conditions need not be identical. Equal values may be shown once. Results filed as inconclusive are left out. Calls of active or inactive are those of the source. Unless noted, the call rests on the fitted dose curve.

Target: Androgen receptor (Homo sapiens) (UniProt P10275)
Assay: qHTS assay to identify small molecule agonists of the androgen receptor (AR) signaling pathway in the presence of an antagonist (AID 1259381); further: nearly all actives have a fitted effect of over 15% in size; further: potency means the concentration at half of the fitted maximal effect
Conditions: MDA-kb2 MMTV-luciferase, AR agonist + nilutamide, 16 h; series mostly up to 92.4 µM; activation: at the top concentration
How it was run: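 Luciferase read-out (ONE-Glo, 30min room temperature) in MDA-kb2 MMTV-reporter cells; agonist mode run in presence of AR antagonist nilutamide, 3.0uM final. Compounds tested as 15-point series, 16hr exposure at 37C, 0% CO2.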
On the % scale 0 is the no-effect control and ±100 the full control effect.

Sequence of Androgen receptor (Homo sapiens) (P10275 whole entry, looked up): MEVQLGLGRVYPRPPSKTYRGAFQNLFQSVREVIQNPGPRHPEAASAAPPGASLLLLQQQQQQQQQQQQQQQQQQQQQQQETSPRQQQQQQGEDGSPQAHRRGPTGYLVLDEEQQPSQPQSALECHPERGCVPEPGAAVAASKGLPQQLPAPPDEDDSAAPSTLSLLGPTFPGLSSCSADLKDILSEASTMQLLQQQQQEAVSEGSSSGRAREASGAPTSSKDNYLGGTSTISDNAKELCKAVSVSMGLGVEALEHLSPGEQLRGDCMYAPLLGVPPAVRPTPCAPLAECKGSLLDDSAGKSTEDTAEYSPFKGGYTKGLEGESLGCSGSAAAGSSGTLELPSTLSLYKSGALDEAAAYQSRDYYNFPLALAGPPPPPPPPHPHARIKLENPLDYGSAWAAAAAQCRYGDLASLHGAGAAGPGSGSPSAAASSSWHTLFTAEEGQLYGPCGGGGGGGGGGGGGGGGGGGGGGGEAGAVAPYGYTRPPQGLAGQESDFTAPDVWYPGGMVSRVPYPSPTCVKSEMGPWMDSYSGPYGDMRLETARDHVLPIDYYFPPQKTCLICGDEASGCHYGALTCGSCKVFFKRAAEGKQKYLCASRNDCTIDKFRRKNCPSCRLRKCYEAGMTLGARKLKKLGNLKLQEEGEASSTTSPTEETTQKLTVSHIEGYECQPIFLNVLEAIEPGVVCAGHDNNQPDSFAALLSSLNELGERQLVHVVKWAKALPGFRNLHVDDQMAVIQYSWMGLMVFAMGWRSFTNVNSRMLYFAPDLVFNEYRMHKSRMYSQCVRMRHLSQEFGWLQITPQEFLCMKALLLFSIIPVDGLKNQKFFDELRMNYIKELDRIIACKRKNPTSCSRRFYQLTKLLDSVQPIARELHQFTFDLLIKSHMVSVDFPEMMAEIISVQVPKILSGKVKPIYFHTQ

SMILES	Potency	activation
O=C(Oc1ccccc1)c1cccc(C(=O)Oc2ccccc2)c1	0.644 µM (active)	
CO[Si](CCC1CCC2OC2C1)(OC)OC (stereo unspecified)		-2.16% (inactive)
CC(=O)O[C@@H]1C[C@@H]2CC[C@@]1(C)C2(C)C		8.95% (inactive)
CC1(C)COCN1		11.4% (inactive)
CCC(C)c1ccccc1 (stereo unspecified)		6.56% (inactive)
CCC1CCCCC1		0.0625% (inactive)
COC(=O)C1=C(C)NC(C)=C(C(=O)OCCCN2CCC(c3ccccc3)(c3ccccc3)CC2)C1c1cccc([N+](=O)[O-])c1 (stereo unspecified)		-10.3% [at 42.5 µM] (inactive)
CC1CCCCN1CCCOC(=O)c1ccc(OC2CCCCC2)cc1 (stereo unspecified)		-9.05% [at 42.5 µM] (inactive)
CCCCCCCOC(=O)c1ccccc1C(=O)OCCCCCCC		3.46% (inactive)
C=CC(C)(CCC=C(C)C)OC(=O)/C=C/c1ccccc1 (stereo unspecified)		0.25% (inactive)
Oc1cc2ccccc2cc1O		-1.91% (inactive)
N#CSCSc1nc2ccccc2s1		3.07% (inactive)

System: not listed separately
Assay: qHTS assay to identify small molecule antagonists of the estrogen receptor beta (ER-beta) signaling pathway - cell viability counter screen (AID 1259382; active means well fitted cell-killing curve with a large enough effect in the repeat runs; further: nearly all actives have a fitted effect of over 55% in size; further: potency means the concentration at half of the fitted maximal effect;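 on activity change, negative = cytotoxicity: HEK293T cells carrying ER-beta-UAS-bla reporter stimulated with estradiol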)
Conditions: ER-beta-UAS-bla HEK293T viability, CellTiter-Glo luminescence, 16 h; series mostly up to 92.4 µM; activity change, negative = cytotoxicity: at the top concentration
How it was run: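 Luminescent ATP read-out (CellTiter-Glo, 30 min, RT) taken in the same wells as the bla reporter assay. HEK293T ER-beta-UAS-bla cells in 2% charcoal-stripped FBS were exposed to compounds with 1nM E2 for 16 hr at 37C.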

SMILES	activity change, negative = cytotoxicity	Potency
CN1[C@@H]2CC[C@@H]1CC(OC(=O)C(CO)c1ccccc1)C2 (stereo partly specified)	-3.87% [at 42.5 µM] (inactive)	
O=C(Oc1ccccc1)c1cccc(C(=O)Oc2ccccc2)c1	-10.1% (inactive)	
CO[Si](CCC1CCC2OC2C1)(OC)OC (stereo unspecified)	0% (inactive)	
CC(C)(C)c1cc(/C=C2\SC(=N)NC2=O)cc(C(C)(C)C)c1O	-12.5% (inactive)	
COC(=O)CC(C)CCC=C(C)C (stereo unspecified)	-0.868% (inactive)	
CC(=O)O[C@@H]1C[C@@H]2CC[C@@]1(C)C2(C)C	7.01% (inactive)	
CCCCCCCCCCCCOC(=O)c1cc(O)c(O)c(O)c1		68.3 µM (active) and 68.6 µM (active)
Cc1occc1SSc1ccoc1C	-13.3% (inactive)	
CC(C)c1ccc(O)c(C(C)C)c1	-8.17% (inactive)	
CC1(C)COCN1	0.152% (inactive)	
CCC1CCCCC1	0.707% (inactive)	
CC(C)C(=O)OCc1ccccc1	1.37% (inactive)	
CC(C)(c1cc(Br)c(O)c(Br)c1)c1cc(Br)c(O)c(Br)c1		68.4 µM (active)
CCC1(c2cnc[nH]2)Cc2ccccc2C1	-12.9% [at 42.5 µM] (inactive)	
CC1CCCCN1CCCOC(=O)c1ccc(OC2CCCCC2)cc1 (stereo unspecified)	-22.4% [at 42.5 µM] (inactive)	
CCCCCCCOC(=O)c1ccccc1C(=O)OCCCCCCC	1.24% (inactive)	
C=CC(C)(CCC=C(C)C)OC(=O)/C=C/c1ccccc1 (stereo unspecified)	-0.0373% (inactive)	
COC(=O)[C@]1(C)CCC[C@@]2(C)[C@H]1CC=C1C=C(C(C)C)CC[C@@H]12	4.63% (inactive)	
C=C(C)C(=O)OCCC[Si](Cl)(Cl)Cl	4.63% (inactive)	
Oc1cc2ccccc2cc1O	-14.4% (inactive)	
CC=O		57 µM (active)
c1cc2c3c(c1)ccc1cccc(c13)C2	-14.2% (inactive)	
CC(COC(=O)c1ccccc1)OC(=O)c1ccccc1 (stereo unspecified)	6.5% (inactive)	
O=C1NC2CCCCN2C12CCN(CCCN1c3ccccc3CCc3ccc(Cl)cc31)CC2 (stereo unspecified)		26.6 µM (active)
COc1ccc(C#N)cc1	0% (inactive)	
CCCCCCCCCCCC(=O)N(CC)CC	-0.572% (inactive)	

Target: Estrogen receptor (Homo sapiens) (UniProt P03372)
Assay: qHTS assay to identify small molecule agonists of the estrogen receptor alpha (ER-alpha) signaling pathway in the presence of an antagonist (AID 1259383); further: top concentration of the series differs between compounds; nearly all actives have a fitted effect of over 15% in size
Conditions: VM7Luc4E2 cells, ERE-luciferase, +ICI-182,780, 22 h; series mostly up to 92.4 µM; activation: at the top concentration
How it was run: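 Luciferase luminescence (ONE-Glo, 30min at room temperature) measured in VM7Luc4E2 cells after 22hr compound exposure at 15 concentrations, with 10.0nM ICI-182,780 final present; cells express endogenous ER-alpha and carry four EREs upstream of luciferase.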

Sequence of Estrogen receptor (Homo sapiens) (P03372 whole entry, looked up): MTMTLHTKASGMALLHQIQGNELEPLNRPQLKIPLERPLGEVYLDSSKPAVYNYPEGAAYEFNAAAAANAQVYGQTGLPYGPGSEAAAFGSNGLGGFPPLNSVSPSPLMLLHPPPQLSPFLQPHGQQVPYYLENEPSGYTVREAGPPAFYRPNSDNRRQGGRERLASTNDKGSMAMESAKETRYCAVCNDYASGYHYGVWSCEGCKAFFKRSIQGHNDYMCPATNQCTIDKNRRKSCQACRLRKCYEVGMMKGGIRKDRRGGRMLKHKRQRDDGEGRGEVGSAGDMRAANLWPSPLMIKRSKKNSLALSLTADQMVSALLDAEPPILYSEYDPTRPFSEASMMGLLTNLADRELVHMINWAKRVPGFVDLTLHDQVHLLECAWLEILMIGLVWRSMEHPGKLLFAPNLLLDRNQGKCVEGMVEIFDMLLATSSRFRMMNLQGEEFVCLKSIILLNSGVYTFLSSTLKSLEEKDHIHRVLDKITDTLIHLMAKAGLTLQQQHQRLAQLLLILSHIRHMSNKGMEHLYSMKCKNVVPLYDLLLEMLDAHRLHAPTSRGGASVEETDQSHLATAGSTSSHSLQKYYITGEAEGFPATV

SMILES	activation	Potency
CO[Si](CCC1CCC2OC2C1)(OC)OC (stereo unspecified)	-1.26% (inactive)	
CC(C)(C)c1cc(/C=C2\SC(=N)NC2=O)cc(C(C)(C)C)c1O	2.04% (inactive)	
COC(=O)CC(C)CCC=C(C)C (stereo unspecified)	-0.168% (inactive)	
CNC(=S)NN	10.5% (inactive)	
CCCCCCCCCCCCOC(=O)c1cc(O)c(O)c(O)c1		inactive
CC(C)c1ccc(O)c(C(C)C)c1	-2.38% (inactive)	
CCC(C)c1ccccc1 (stereo unspecified)	-0.0814% (inactive)	
CCO[Si](C)(C)OCC	0.297% (inactive)	
CC(C)C(=O)OCc1ccccc1	1.43% (inactive)	
CC1CCCCN1CCCOC(=O)c1ccc(OC2CCCCC2)cc1 (stereo unspecified)	-0.207% [at 42.5 µM] (inactive)	
CCCCCCCOC(=O)c1ccccc1C(=O)OCCCCCCC	-1.14% (inactive)	
C=CC(C)(CCC=C(C)C)OC(=O)/C=C/c1ccccc1 (stereo unspecified)	-0.332% (inactive)	
ClC/C=C\CCl	0.678% (inactive)	
Oc1cc2ccccc2cc1O	1.7% (inactive)	
O=C1Nc2ccc(Cl)cc2[C@@](C#CC2CC2)(C(F)(F)F)O1	-1.28% [at 42.5 µM] (inactive)	
CC=O	-15.2% (inactive)	
CC(COC(=O)c1ccccc1)OC(=O)c1ccccc1 (stereo unspecified)	0.0265% (inactive)	
N#CSCSc1nc2ccccc2s1	-1.07% (inactive)	
O=C1NC2CCCCN2C12CCN(CCCN1c3ccccc3CCc3ccc(Cl)cc31)CC2 (stereo unspecified)	-0.232% [at 42.5 µM] (inactive)	
COc1ccc(C#N)cc1	-1.71% (inactive)	

System: not listed separately
Assay: qHTS assay to identify small molecule agonists or antagonists of the thyroid stimulating hormone receptor (TSHR) signaling pathway - wild type cell line counter screen (AID 1259384)
Conditions: HEK293 wild type, cAMP HTRF counter-screen, active compounds read high; series mostly up to 92.4 µM; cAMP activity change: at the top concentration
How it was run: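 Wild-type HEK293 cells were plated 18 h at 37 C/5% CO2, pin-dosed with compound plus Ro20-1724 medium, held 30 min at room temperature, then given cAMP-d2 and anti-cAMP-cryptate; fluorescence was read after 1 h. Fifteen concentrations, triplicate.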

SMILES	cAMP activity change	outcome
O=C(Oc1ccccc1)c1cccc(C(=O)Oc2ccccc2)c1	2.91% (inactive)	
CO[Si](CCC1CCC2OC2C1)(OC)OC (stereo unspecified)	0.621% (inactive)	
CC(C)(C)c1cc(/C=C2\SC(=N)NC2=O)cc(C(C)(C)C)c1O	5.97% (inactive)	
CNC(=S)NN	-0.54% (inactive)	
CC(=O)O[C@@H]1C[C@@H]2CC[C@@]1(C)C2(C)C	-4.37% (inactive)	
CCCCCCCCCCCCOC(=O)c1cc(O)c(O)c(O)c1		inactive
Cc1occc1SSc1ccoc1C	0.0343% (inactive)	
CC(C)c1ccc(O)c(C(C)C)c1	0.857% (inactive)	
CC1(C)COCN1	-1.81% (inactive)	
CCC(C)c1ccccc1 (stereo unspecified)	0.62% (inactive)	
CCC1CCCCC1	-0.664% (inactive)	
COC(=O)C1=C(C)NC(C)=C(C(=O)OCCCN2CCC(c3ccccc3)(c3ccccc3)CC2)C1c1cccc([N+](=O)[O-])c1 (stereo unspecified)	6.61% [at 42.5 µM] (inactive)	
CCO[Si](C)(C)OCC	6.91% (inactive)	
CC(C)C(=O)OCc1ccccc1	-2.17% (inactive)	
CC(C)(c1cc(Br)c(O)c(Br)c1)c1cc(Br)c(O)c(Br)c1		inactive
CC1CCCCN1CCCOC(=O)c1ccc(OC2CCCCC2)cc1 (stereo unspecified)	4.37% [at 42.5 µM] (inactive)	
CCCCCCCOC(=O)c1ccccc1C(=O)OCCCCCCC	3.91% (inactive)	

SMILES	cAMP activity change	outcome
C=CC(C)(CCC=C(C)C)OC(=O)/C=C/c1ccccc1 (stereo unspecified)	3.55% (inactive)	
COC(=O)NCCC[Si](OC)(OC)OC	-6.23% (inactive)	
COC(=O)[C@]1(C)CCC[C@@]2(C)[C@H]1CC=C1C=C(C(C)C)CC[C@@H]12	-1.92% (inactive)	
ClC/C=C\CCl	-2.52% (inactive)	
C=C(C)C(=O)OCCC[Si](Cl)(Cl)Cl	1.67% (inactive)	
Oc1cc2ccccc2cc1O	-1.46% (inactive)	
O=C1Nc2ccc(Cl)cc2[C@@](C#CC2CC2)(C(F)(F)F)O1	-5.78% [at 42.5 µM] (inactive)	
CC=O	2.02% (inactive)	
c1cc2c3c(c1)ccc1cccc(c13)C2	-1.45% (inactive)	
CC(COC(=O)c1ccccc1)OC(=O)c1ccccc1 (stereo unspecified)	1.11% (inactive)	
N#CSCSc1nc2ccccc2s1	-2.17% (inactive)	
Cc1cccc(Br)c1	-4.54% (inactive)	
O=C(O)CC(=O)O	2.04% (inactive)	
O=C1NC2CCCCN2C12CCN(CCCN1c3ccccc3CCc3ccc(Cl)cc31)CC2 (stereo unspecified)	0.484% [at 42.5 µM] (inactive)	
COc1ccc(C#N)cc1	0.268% (inactive)	
CCCCCCCCCCCC(=O)N(CC)CC	4.63% (inactive)	
